Data on 8 molecules can be found in PubChem BioAssay (NCI).

Compounds without any hit were thinned out: in the full panel of roughly 83,000, 20% have a hit.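 The endpoint reported here, percent growth, reads 100 for growth as untreated, 0 for no net growth and -100 for all cells dead.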 A number with no mark means an inactive call. Activity calls are given as the source filed them. How the source made its calls: active means growth percent below 10; inactive means the rest.

Test in all cases: NCI-60 one-dose screen, 48 h (100 = growth as untreated, 0 = no growth, -100 = all killed)
Details in all cases: 10 µM unless noted

Experiment [1] has as its system DU-145 prostate.
The subject of experiment [2] is K-562 leukemia.
Experiment [3] concerns MALME-3M melanoma.
Experiment [4] has as its system MDA-MB-231 breast.
Experiment [5] concerns RXF 393 renal.
Experiment [6] relates to SF-268 CNS.
The subject of experiment [7] is SF-295 CNS.
Experiment [8] concerns SF-539 CNS.
The test system of experiment [9] is UACC-257 melanoma.
The subject of experiment [10] is M14 melanoma.
The subject of experiment [11] is HCT-15 colon.
The test system of experiment [12] is HT29 colon.
Experiment [13] deals with SNB-75 CNS.
For experiment [14], the system named is SNB-19 CNS.
Experiment [15] has as its system U251 CNS.
For experiment [16], the system named is PC-3 prostate.
Experiment [17] relates to SK-MEL-5 melanoma.
The test system of experiment [18] is UACC-62 melanoma.
Experiment [19] deals with LOX IMVI melanoma.
For experiment [20], the system named is SK-MEL-28 melanoma.

For the molecule `COc1ncnc2c1ncn2C/C(Br)=C(\Br)CCl`, the growth is 36.8% in [1]; 7.96% (active) in experiment [2]; -6.59% (active) in experiment [3]; 41.8% in experiment [4]; 70.1% in experiment [5]; 11.6% in experiment [6]. Besides, the growth was 97.2% in experiment [7]; 11.8% in [8]; -40.5% (active) in experiment [9]; -24.6% (active) in [10]; 31.6% in [11]; -56.8% (active) in [12]. For the same molecule, the growth was 46.6% in experiment [13]; 89.9% in [14]; -71.8% (active) in experiment [15]; 46.4% in [16]; 53.7% in experiment [17]; 57.3% in [18]. In addition, the growth in [19] was -87.2% (active); in experiment [20], 77.4%.

With `CCC(C)Oc1cc(/C=N/NC(=O)c2cnn3c2NC(c2ccccc2)C3)ccc1OC` (stereo not given), the growth is 45.6% in experiment [1]; 15.8% in [2]; 58.4% in experiment [3]; 39.4% in experiment [4]; 21% in experiment [5]; 44.7% in [6]. For the same molecule, the growth in experiment [7] was 18.7%; in experiment [8], 9.65% (active); in experiment [9] it was 55.5%; in experiment [10], 34%; in [11], 23.9%; in experiment [12] it was 15%. In addition, the growth was -12.2% (active) in experiment [13]; 38.6% in experiment [14]; 34.8% in [15]; 25.3% in [16]; 21.2% in experiment [17]; 36% in experiment [18]. Besides, the growth in [19] was 26.1%; in [20], 59.1%.

For the molecule `CCOC(=O)c1c(Cl)c2c(n1Cc1cc(OC)cc(OC)c1)-c1oncc1CCC2`, the growth in experiment [1] was 21.5%; in experiment [2], 9.73% (active); in experiment [3] it was 22.6%; in experiment [4], 35.5%; in [5] it was 21.7%; in experiment [6], 50.5%. In addition, the growth in experiment [7] is 6.63% (active); in experiment [8] it was 7.36% (active); in [9], 72.4%; in [10] it was 12.7%; in [11] it was 21.5%; in experiment [12], 3.92% (active). The growth was 1.91% (active) in experiment [13]; 55.8% in experiment [14]; 33.2% in experiment [15]; 23.4% in [16]; 17.7% in [17]; 28.5% in experiment [18]. In addition, the growth is 43.7% in [19] and 40.7% in experiment [20].

Consider `Cc1ccc(S(=O)(=O)N2CCc3ccc(O)c4c3C2Cc2cc(Cl)ccc2-4)cc1` (stereo not given), for which the growth in [1] is 85.5%; in experiment [2], 24.7%; in experiment [3], 57%; in experiment [4], 82.4%; in [5] it was 71%; in experiment [6], 61.9%. Moreover, the growth in experiment [7] is 84.7%; in experiment [8] it was 58.2%; in experiment [9], 63.4%; in experiment [10], 68.7%; in experiment [11], 48.4%; in experiment [12], 103%. Also, the growth is 48.7% in experiment [13]; 83.9% in [14]; 30.2% in experiment [15]; 65.7% in [16]; 52.8% in [17]; 57% in experiment [18]. The growth in experiment [19] is 68.9%; in [20], 56.6%.

Turning to `COc1ccc(Sc2ccc3[nH]c(=O)nc(N)c3c2)cc1`, the growth in experiment [1] is 108%; in experiment [2] it was 100%; in experiment [3], 102%; in [4], 91.5%; in experiment [5], 101%; in experiment [6], 107%. In addition, the growth was 106% in experiment [7]; 105% in experiment [8]; 92% in experiment [9]; 105% in experiment [10]; 103% in experiment [11]; 106% in experiment [12]. For the same molecule, the growth is 91.3% in experiment [13]; 94.1% in experiment [14]; 94.3% in experiment [15]; 96.9% in [16]; 103% in experiment [17]; 105% in experiment [18]. In addition, the figures for the growth in [19] and in experiment [20] were 99.7% and 104%, respectively.

Take `COc1ccc(/C=N/OCC(O)CN2CCC(O)CC2)cc1OC1CCCC1` (stereo not given): the growth in experiment [1] is 109%; in [2] it was 100%; in experiment [3], 108%; in experiment [4], 99.7%; in experiment [5], 115%; in experiment [6], 94.7%. In addition, the growth is 104% in experiment [7]; 101% in experiment [8]; 109% in experiment [9]; 94.3% in experiment [10]; 109% in experiment [11]; 104% in experiment [12]. Besides, the growth was 80% in [13]; 95.9% in experiment [14]; 103% in experiment [15]; 94.7% in experiment [16]; 98.8% in experiment [17]; 103% in experiment [18]. In addition, the growth in experiment [19] and in experiment [20] was 105% throughout.

Take `CCN(CC)c1ccc(/C=C(\C#N)c2cc3ccccc3[nH]2)cc1`: the growth in experiment [1] was 74.1%; in experiment [2], 14.2%; in [3], 71.7%; in experiment [4], 48.6%; in experiment [5], 94%; in experiment [6], 71.8%. Also, the growth in experiment [7] was 46.9%; in experiment [8] it was 58.3%; in experiment [9] it was 81.5%; in experiment [10], 29.6%; in experiment [11], 29.7%; in experiment [12] it was 13.7%. For the same molecule, the growth was 55.2% in experiment [13]; 72.9% in experiment [14]; 41.7% in [15]; 77% in experiment [16]; 52.1% in experiment [17]; 64% in experiment [18]. Also, the growth in experiment [19] was 29.7%; in experiment [20] it was 67.1%.

With `O=C1Nc2ccc(Cl)cc2/C1=N/N=C(c1ccccc1)c1ccccc1`, the growth in experiment [1] was 103%; in experiment [2] it was 93.3%; in [3], 87.9%; in experiment [4] it was 75.6%; in [5], 109%; in [6], 97.8%. The growth is 92.6% in experiment [7]; 97% in experiment [8]; 98.5% in experiment [9]; 102% in experiment [10]; 87.2% in experiment [11]; 98.3% in [12]. Besides, the growth in [13] was 74.5%; in experiment [14], 62.7%; in experiment [15], 94.5%; in experiment [16], 86.2%; in experiment [17], 99%; in experiment [18], 84.6%. For the same molecule, the figures for the growth in experiment [19] and in experiment [20] were 87.5% and 117%, respectively.
